PubChem BioAssay AID1347383 (Zoeller Lab, School of Medicine, Boston University, 2020)
Activity calls are given as the source filed them.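 How the source made its calls: active means cell survival after UV exposure 2 SD above solvent-only control wells at 10 µM, confirmed on one or two repeats; inactive means the rest.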

experiment: protection of CHO cells from pyrene-fatty acid UV killing, primary screen, phospholipid biosynthesis inhibitor project, ZR-82 cells, Analyticon library, screen 2 (AID 1347383); settings: ZR-82 CHO cells, CellTiter Blue, at 10 µM, peroxisome-deficient CHO-K1 variant, with DGAT-1, DGAT-2 and ACAT inhibitors;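 further: survival reflects blocked phospholipid synthesis cutting uptake of the phototoxic fatty acid; compound and fatty acid exposure 3 h then viability read next day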

Compound	outcome
Nc1ncnc2c1ncn2[C@@H]1O[C@H](CO)C[C@H]1O	inactive
CC1CC(O)/C=C/C(O)CCC(=O)Cc2c(Cl)c(O)cc(O)c2C(=O)O1 (stereo not drawn)	inactive
OC1C(O)C(O)C(O)C(O)C1O (stereo not drawn)	inactive
CC(C)(O)C1OC1C1=CC(=O)C2(C)OC2C1O (stereo not drawn)	inactive
CCC(C)C(=O)OC1CCCC2C=CC(C)C(CCC(O)CC(O)CC(=O)O)C21 (stereo not drawn)	inactive
O=C(O)CC(O)(Cc1ccc(O)cc1)C(=O)O (stereo not drawn)	inactive
Cc1coc2c1CC1OC1(C)CCC1OC1(C)C2 (stereo not drawn)	inactive
O=c1c(O)c(-c2ccc(O)cc2O)oc2cc(O)cc(O)c12	inactive
CC1(O)CC(C)(O)C2=C(O1)C(=O)c1ccccc12 (stereo not drawn)	inactive
CCCCCCCCCCC1CC2=C(OC(CCCCCCC)CC2=O)C(=O)O1 (stereo not drawn)	inactive
COc1ccc(Cc2nccc3cc(OC)c(OC)cc23)cc1OC	inactive
CCC(C)CC(C)/C=C/CCC(O)C(Cc1ccc(O)cc1)NC (stereo not drawn)	inactive
CC1(C)CC(O)CC2(C)OC(=O)C=C12 (stereo not drawn)	inactive
CC[C@H]1C(=O)CC2C3CCC4C[C@@H](O)[C@]5(O)C[C@]4(CO5)C3CC[C@@]21C (stereo partly drawn)	inactive
O=C1c2c(O)cc(O)cc2O[C@@H](c2ccc(O)cc2)[C@@H]1O	inactive
C/C=C/C1=C(Cl)C(=O)[C@@H](O)[C@@]1(O)C(=O)OC	inactive
CC(=O)O[C@H]1C[C@@]2(C)[C@@H](CC[C@H]3[C@@]4(C)C=CC(=O)[C@@H](C)[C@@H]4[C@H](OC(C)=O)C(=O)[C@@]32C)/C1=C(\CCC=C(C)C)C(=O)O	inactive
O=C1NC(Cc2c[nH]c3ccccc23)C(=O)NC1Cc1ccccc1 (stereo not drawn)	inactive
